In PubChem BioAssay:
Values without a mark were called inactive.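 How the source made its calls, unless noted: active means inhibition over a set limit, the all-compound mean plus 3 SD, in both replicate runs; inconclusive means over that limit in just one replicate run; inactive means at or under that limit in both runs.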

Experiment: RAM pathway blockade in budding yeast – dse1pr::URA3 reporter, 5-FOA selection, pilot screen (AID 869);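 further: 0% = DMSO wells with no growth and 100% = 10 µM 1-NA-PP1 with full growth; RAM network block rescues cells from 5-FOA so hits raise OD615 growth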
Conditions: S. cerevisiae dse1pr::URA3 5-FOA growth, OD615, 2 d; at 10 µM; active compounds read high; strain carries analog-sensitive mutant Cbk1 kinase

| Compound | inhibition |
| --- | --- |
| Cc1ccc(NC(=O)c2cc(-c3ccc(C)o3)nc3ccccc23)nc1 | 1.21% |
| CCc1cccc(NC(=O)Cn2cc3c(n2)CCCC3)c1 | 1.69% |
| CCN(CC)C(=O)C1CCCN(c2ncnc3c2cnn3-c2ccc(Cl)cc2)C1 (stereo not given) | 0.62% |
| Cc1cccc(NC(=O)CS(=O)(=O)c2cn(C)c3ccccc23)c1 | 1.98% |
| O=C(CN1C(=O)c2ccccc2S1(=O)=O)NCc1ccccc1Cl | 0.125% |
| Cn1cnc2cc(NC(=O)c3ccc(Cl)cc3)ccc21 | 0.75% |
| COC(=O)c1cn(NC(=O)C2CCCO2)c(=O)c2ccccc12 (stereo not given) | 1.48% |
| O=C(c1ccc(Cl)s1)N1CCN(c2nc3ccccc3s2)CC1 | 2.66% |
| O=C(Nc1ccc(N2C(=O)C3C4C=CC(C4)C3C2=O)cc1)Nc1nncs1 (stereo not given) | 0.53% |
| CNC(=O)c1ccccc1NC(=O)c1c(O)c2c([nH]c1=O)CCCC2 | 1.7% |
| COc1ccccc1CNC(=O)CCn1c(=O)[nH]c2ccsc2c1=O | 1.01% |
| Cc1ccc(-c2nc3cc(NC(=O)C(C)C)ccc3o2)cc1 | 3.04% |
| COc1ccccc1N1CCN(C(=O)c2cc(C3CC3)on2)CC1 | 0.905% |
| CCCCN(C(=O)c1ccc(Cl)cc1)C1CC2CCC(C1)N2C (stereo not given) | 1.62% |
| COc1ccc(OC)c2[nH]c(=O)c(CCNC(=O)C(C)C)cc12 | 0.005% |
| COc1ccccc1S(=O)(=O)Cc1ccc(C(=O)N2CCN(c3ccccn3)CC2)o1 | 0.76% |
| CCC(=O)c1cc(F)c(N2CCN(C(=O)c3ccco3)CC2)cc1C | 1.4% |
| CC(C)Cc1nnc(NS(=O)(=O)c2ccc(Cl)cc2)s1 | 1.43% |
| COc1ccc(N2C(=O)CCC(C(=O)N3CCCCC3)C2c2ccc(OC)c(OC)c2)cc1 (stereo not given) | 0.405% |
| Cc1c(C#N)c2ccccc2n1CC(=O)N1CCc2ccccc2C1 | 2.05% |

| Compound | inhibition |
| --- | --- |
| COCCCNC(=O)c1ccc(CS(=O)(=O)c2ccc(OC)cc2)o1 | 0.405% |
| CCCCSc1nc2c(cnn2-c2ccc(F)cc2)c(=O)[nH]1 | 1.85% |
| COc1ccc2[nH]c(C)c(CCN3C(=O)OC(C)(C)C3(C)O)c2c1 (stereo not given) | 1.92% |
| CCCCOCCCNC(=O)COc1ccccc1 | 0.215% |
| c1ccc(-c2cn3cccnc3n2)cc1 | 3.13% |
| CCCCn1c(SCC(=O)OCC)nc2c1c(=O)[nH]c(=O)n2C | 1.31% |
| O=C(CCn1c(=O)oc2ccccc21)NCc1ccco1 | 2.08% |
| CN(C)C(=O)N1CCN(C(=O)c2ccco2)CC1 | 2.13% |
| CC(=O)C1=C(C)Nc2ncnn2C1c1cccc(OCc2ccccc2)c1 (stereo not given) | 1.94% |
| CC1Cc2nc(SCC(=O)N3CCCc4ccccc43)n(C)c(=O)c2S1 (stereo not given) | 3.17% |
| CCOC(=O)N1CCN(C(=O)c2ccc3nc4ccsc4c(=O)n3c2)CC1 | 0.335% |
| CC(C)(C)SCCNC(=O)CN1C(=O)c2ccccc2S1(=O)=O | 1.42% |
| COc1cccc(-c2nnc(NC(C)=O)o2)c1 | 1.76% |
| CCCCc1cc(=O)oc2cc(OCC(=O)N(CC)CC)c(Cl)cc12 | -0.34% |
| CCOC(=O)CCc1c(C)nc2cc(-c3ccc(F)cc3)[nH]n2c1=O | 1.8% |
| CN(Cc1ccccc1)S(=O)(=O)c1ccc(S(=O)(=O)N2CCN(CCC#N)CC2)cc1 | 0.725% |
| Cc1ccc(-n2c3c(cc(C(=O)NCCCN4CCOCC4)c2=O)C(=O)CC(C)(C)C3)cc1 | -0.26% |
| COc1cc2c(cc1OC)C(c1ccc(C)o1)CC(=O)N2 (stereo not given) | 1.21% |
| O=C(Nc1ccc2c(c1)OCO2)c1ccc(CN2CCOCC2)cc1 | -0.165% |
| CC1Cn2c(nnc2-c2ccc(F)cc2)S1 (stereo not given) | 1.92% |

Experiment: RAM signaling pathway blockade in yeast – S. cerevisiae, Pdr1DBD-CYC8 efflux-inhibited sensitized strain, primary screen (AID 1298;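 active means RAM network inhibition above 8.4% in each of two replicates, 3 SD over the compound average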;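 further: 0% = DMSO untreated cells without growth and 100% = 10 µM 1-NA-PP1 full growth; higher means more yeast growth rescued from 5-FOA killing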)
Conditions: S. cerevisiae cbk1-as DSE1-URA3 strain, 5-FOA growth OD615, 2 d; at 50 µM; active compounds read high

| Compound | RAM network inhibition |
| --- | --- |
| Cc1ccc(NC(=O)c2cc(-c3ccc(C)o3)nc3ccccc23)nc1 | 0.74% |
| CCc1cccc(NC(=O)Cn2cc3c(n2)CCCC3)c1 | 0.42% |
| CCN(CC)C(=O)C1CCCN(c2ncnc3c2cnn3-c2ccc(Cl)cc2)C1 (stereo not given) | -2.04% |
| Cc1cccc(NC(=O)CS(=O)(=O)c2cn(C)c3ccccc23)c1 | 4.28% |
| O=C(CN1C(=O)c2ccccc2S1(=O)=O)NCc1ccccc1Cl | 4.41% |
| Cn1cnc2cc(NC(=O)c3ccc(Cl)cc3)ccc21 | -1.41% |
| COC(=O)c1cn(NC(=O)C2CCCO2)c(=O)c2ccccc12 (stereo not given) | 3% |
| O=C(c1ccc(Cl)s1)N1CCN(c2nc3ccccc3s2)CC1 | 2.18% |
| O=C(Nc1ccc(N2C(=O)C3C4C=CC(C4)C3C2=O)cc1)Nc1nncs1 (stereo not given) | 3.5% |
| CNC(=O)c1ccccc1NC(=O)c1c(O)c2c([nH]c1=O)CCCC2 | 3.36% |
| COc1ccccc1CNC(=O)CCn1c(=O)[nH]c2ccsc2c1=O | 4.41% |
| Cc1ccc(-c2nc3cc(NC(=O)C(C)C)ccc3o2)cc1 | 5.12% |
| COc1ccccc1N1CCN(C(=O)c2cc(C3CC3)on2)CC1 | 2.48% |
| CCCCN(C(=O)c1ccc(Cl)cc1)C1CC2CCC(C1)N2C (stereo not given) | -0.05% |
| COc1ccc(OC)c2[nH]c(=O)c(CCNC(=O)C(C)C)cc12 | 1.31% |
| COc1ccccc1S(=O)(=O)Cc1ccc(C(=O)N2CCN(c3ccccn3)CC2)o1 | 0.78% |
| CCC(=O)c1cc(F)c(N2CCN(C(=O)c3ccco3)CC2)cc1C | 0.21% |
| CC(C)Cc1nnc(NS(=O)(=O)c2ccc(Cl)cc2)s1 | 4.53% |
| COc1ccc(N2C(=O)CCC(C(=O)N3CCCCC3)C2c2ccc(OC)c(OC)c2)cc1 (stereo not given) | 2.24% |
| Cc1c(C#N)c2ccccc2n1CC(=O)N1CCc2ccccc2C1 | 4.34% |

| Compound | RAM network inhibition |
| --- | --- |
| COCCCNC(=O)c1ccc(CS(=O)(=O)c2ccc(OC)cc2)o1 | 1.46% |
| CCCCSc1nc2c(cnn2-c2ccc(F)cc2)c(=O)[nH]1 | 6.19% |
| COc1ccc2[nH]c(C)c(CCN3C(=O)OC(C)(C)C3(C)O)c2c1 (stereo not given) | 2.87% |
| CCCCOCCCNC(=O)COc1ccccc1 | -0.62% |
| c1ccc(-c2cn3cccnc3n2)cc1 | 1.13% |
| CCCCn1c(SCC(=O)OCC)nc2c1c(=O)[nH]c(=O)n2C | 0.35% |
| O=C(CCn1c(=O)oc2ccccc21)NCc1ccco1 | 2.93% |
| CN(C)C(=O)N1CCN(C(=O)c2ccco2)CC1 | 0.72% |
| CC(=O)C1=C(C)Nc2ncnn2C1c1cccc(OCc2ccccc2)c1 (stereo not given) | 4.69% |
| CC1Cc2nc(SCC(=O)N3CCCc4ccccc43)n(C)c(=O)c2S1 (stereo not given) | 6.46% |
| CCOC(=O)N1CCN(C(=O)c2ccc3nc4ccsc4c(=O)n3c2)CC1 | -0.16% |
| CC(C)(C)SCCNC(=O)CN1C(=O)c2ccccc2S1(=O)=O | 4.44% |
| COc1cccc(-c2nnc(NC(C)=O)o2)c1 | 1.45% |
| CCCCc1cc(=O)oc2cc(OCC(=O)N(CC)CC)c(Cl)cc12 | 5.28% |
| CCOC(=O)CCc1c(C)nc2cc(-c3ccc(F)cc3)[nH]n2c1=O | 1.51% |
| CN(Cc1ccccc1)S(=O)(=O)c1ccc(S(=O)(=O)N2CCN(CCC#N)CC2)cc1 | 4.91% |
| Cc1ccc(-n2c3c(cc(C(=O)NCCCN4CCOCC4)c2=O)C(=O)CC(C)(C)C3)cc1 | 3.35% |
| COc1cc2c(cc1OC)C(c1ccc(C)o1)CC(=O)N2 (stereo not given) | 0.73% |
| O=C(Nc1ccc2c(c1)OCO2)c1ccc(CN2CCOCC2)cc1 | 9.65% |
| CC1Cn2c(nnc2-c2ccc(F)cc2)S1 (stereo not given) | 3.35% |
